# Laboratory results as given in PubChem BioAssay AID1159580 (chemical genetic matrix, 2015).
# The campaign covered roughly 5,500 compounds. About 2,000 (36%) were called active. Not shown: some 18% with an inconclusive outcome. The list shows a part of the results. Values without a mark were called inactive. Cut-off read from the data, not from the text of the source: active = normalized growth mostly below about 0.91 (no sharp cut-off); inconclusive = no clear call, values can overlap the other calls; inactive = mostly above about 0.92.
# Test: chemical genetic growth profiling, strain panel (AID 1159580);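 note: tested at 20 µM; growth read once vehicle control cultures reached saturation at 30 °C; 1 = growth at the plate median or of vehicle wells; lower values mean less growth of the strain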
# Conditions: growth OD
# [1] = S. cerevisiae deletion strains, locus YAL013W, strain DEP1, active compounds read low
# [2] = S. cerevisiae deletion strains, locus YBR229C, strain ROT2, active compounds read low
# [3] = S. cerevisiae deletion strains, locus YDL101C, strain DUN1, active compounds read low
# [4] = S. cerevisiae deletion strains, locus YDR150W, strain NUM1, active compounds read low
# [5] = S. cerevisiae deletion strains, locus YEL061C, strain CIN8, active compounds read low
# [6] = S. cerevisiae deletion strains, locus YGR078C, strain PAC10, active compounds read low
# [7] = S. cerevisiae deletion strains, locus YHR030C, strain SLT2, active compounds read low
# [8] = S. cerevisiae deletion strains, locus YHR087W, strain rtc3, active compounds read low
# [9] = S. cerevisiae deletion strains, locus YJR043C, strain POL32, active compounds read low
# [10] = S. cerevisiae deletion strains, locus YJR075W, strain HOC1, active compounds read low
# [11] = S. cerevisiae deletion strains, locus YKL190W, strain CNB1, active compounds read low
# [12] = S. cerevisiae deletion strains, locus YLR039C, strain RIC1, active compounds read low
# [13] = S. cerevisiae deletion strains, locus YLR058C, strain SHM2 (second series), active compounds read low
# [14] = S. cerevisiae deletion strains, locus YLR085C, strain ARP6, active compounds read low
# [15] = S. cerevisiae deletion strains, locus YLR262C, strain YPT6, active compounds read low
# [16] = S. cerevisiae deletion strains, locus YML094W, strain GIM5, active compounds read low
# [17] = S. cerevisiae deletion strains, locus YMR219W, strain ESC1, active compounds read low
# [18] = S. cerevisiae deletion strains, locus YMR263W, strain SAP30, active compounds read low
# [19] = S. cerevisiae deletion strains, locus YNL153C, strain GIM3, active compounds read low
# [20] = S. cerevisiae deletion strains, locus YNL298W, strain CLA4 (second series), active compounds read low
# [21] = S. cerevisiae deletion strains, locus YNL322C, strain KRE1, active compounds read low
# [22] = S. cerevisiae deletion strains, locus YNR030W, strain Alg12, active compounds read low
# [23] = S. cerevisiae deletion strains, locus YPL055C, strain LGE1, active compounds read low
# [24] = S. cerevisiae deletion strains, locus YPL241C, strain CIN2, active compounds read low
# [25] = S. cerevisiae deletion strains, locus YPR135W, strain CTF4, active compounds read low
smiles,measurement,setting,value
O=C1CSC(c2cccnc2)N1c1ccc(Cl)cc1 (centres undefined),normalized growth,[1],1
same,normalized growth,[2],0.997
same,normalized growth,[3],0.978
same,normalized growth,[4],0.997
same,normalized growth,[5],0.977
same,normalized growth,[6],1
same,normalized growth,"S. cerevisiae deletion strains, locus YGR229C, strain SMI1, active compounds read low",0.984
same,normalized growth,[7],1.12
same,normalized growth,[8],0.98
same,normalized growth,[9],0.983
same,normalized growth,[10],1
same,normalized growth,[11],0.997
same,normalized growth,[12],0.723 (active)
same,normalized growth,[13],1.01
same,normalized growth,[14],1
same,normalized growth,[15],0.677 (active)
same,normalized growth,[16],0.957
same,normalized growth,[17],0.992
same,normalized growth,[18],1.04
same,normalized growth,"S. cerevisiae deletion strains, locus YMR307W, strain GAS1, active compounds read low",1.01
same,normalized growth,[19],1.01
same,normalized growth,[20],1
same,normalized growth,[21],0.995
same,normalized growth,[22],0.994
same,normalized growth,[23],0.986
same,normalized growth,[24],1.04
same,normalized growth,[25],1.05
O=C1CSC(c2cccnc2)N1c1ccc(C2CCCCC2)cc1 (centres undefined),normalized growth,[1],1
same,normalized growth,[2],1.01
same,normalized growth,[3],1.03
same,normalized growth,"S. cerevisiae deletion strains, locus YDL134C, strain PPH21, active compounds read low",0.941
same,normalized growth,[4],1.05
same,normalized growth,[5],0.999
same,normalized growth,[6],1.01
same,normalized growth,[7],1.28
same,normalized growth,[8],1.02
same,normalized growth,[9],1.02
same,normalized growth,[10],0.941
same,normalized growth,[11],0.945
same,normalized growth,[12],0.926
same,normalized growth,[13],0.991
same,normalized growth,[14],0.917
same,normalized growth,[15],0.888
same,normalized growth,[16],1.07
same,normalized growth,[17],1.02
same,normalized growth,[18],1.06
same,normalized growth,[19],1.01
same,normalized growth,[20],0.951
same,normalized growth,[21],1
same,normalized growth,[22],0.963
same,normalized growth,[23],1.04
same,normalized growth,[24],1.09
same,normalized growth,[25],0.832
same,normalized growth,"S. cerevisiae strains, strain wild type, active compounds read low",0.96
